Source: PubChem BioAssay AID624330 (Southern Research Specialized Biocontainment Screening …, 2012)
Where “and” joins values, the source holds several entries; their conditions need not be identical. Identical values can stand only once. Hit rate of the full screen: of about 340,000 compounds, about 2,100 (0.62%) were called active.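 Rule for the calls: active = first-screen hits whose inhibition reached a set limit at any dose in the follow-up dose series; inconclusive = inhibition above the set first-screen limit but never retested; inactive = the rest.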 The list is a sample of the results. Measured potencies and affinities stand elsewhere.

What follows are compounds tested against Rac GTPase-activating protein 1 (Homo sapiens) (UniProt Q9H0H5) (assay: blockers of MgcRacGAP-driven Rac1 GTP hydrolysis – biochemical, ADP Hunter fluorescence, primary and confirmatory, confirmation (AID 624330;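 note: fluorescence reports GDP produced by GAP-driven GTP hydrolysis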)). Settings: MgcRacGAP-stimulated Rac1 GTP hydrolysis, at 30 µM, stronger effect = higher value, GST-tagged Rac1 F28L mutant substrate.
Sequence of Rac GTPase-activating protein 1 (Homo sapiens) (Q9H0H5 whole entry, looked up): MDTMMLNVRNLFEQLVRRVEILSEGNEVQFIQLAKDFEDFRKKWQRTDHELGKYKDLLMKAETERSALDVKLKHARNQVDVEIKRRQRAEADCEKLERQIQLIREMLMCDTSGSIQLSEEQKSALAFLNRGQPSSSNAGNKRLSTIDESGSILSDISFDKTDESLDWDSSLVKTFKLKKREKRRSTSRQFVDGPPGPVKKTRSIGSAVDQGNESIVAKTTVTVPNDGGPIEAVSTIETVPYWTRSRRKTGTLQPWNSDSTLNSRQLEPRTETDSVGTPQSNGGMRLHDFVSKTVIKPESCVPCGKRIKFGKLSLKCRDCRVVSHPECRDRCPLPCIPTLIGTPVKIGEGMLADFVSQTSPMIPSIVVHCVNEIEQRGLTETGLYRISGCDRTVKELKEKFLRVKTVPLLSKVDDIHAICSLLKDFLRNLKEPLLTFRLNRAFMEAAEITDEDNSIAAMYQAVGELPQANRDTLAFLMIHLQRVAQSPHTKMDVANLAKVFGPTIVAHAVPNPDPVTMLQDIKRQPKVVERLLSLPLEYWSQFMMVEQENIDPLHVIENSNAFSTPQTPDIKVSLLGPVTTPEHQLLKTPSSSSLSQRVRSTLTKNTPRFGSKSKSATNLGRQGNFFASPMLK

inhibition, inactive:
CCN1C(=NCCOC)N[C@@H](CCc2ccccc2)[C@H](C(=O)OC)[C@H]1C 12.5%
C=C(C)CSc1nc2sc3c(c2c(=O)n1-c1ccccc1)CCN(C)C3 11.6%
COc1cccc(N2CCN(C(=O)NC3CCCCC3)CC2)c1 2.77%
O=C(NC1CCCCC1)N1CCN(c2ccc(Cl)cc2)CC1 6.94%
O=C(c1ccccc1Cc1ccccc1)N1CCN(S(=O)(=O)c2ccccc2Br)CC1 3.3%
COc1ccc(S(=O)(=O)N2CCN(C(=O)CCSc3ccccc3)CC2)cc1 7.76%
O=C(CNC(=O)c1ccccc1Br)N/N=C/c1ccco1 5.21%
O=C(c1ccc(S(=O)(=O)NCC2CCCO2)cc1)N1CCN(c2ccccc2F)CC1 (centres undefined) 5.89%
COc1ccc(N2CCN(C(=O)c3ccc(CS(=O)Cc4ccc(Cl)cc4)o3)CC2)cc1 (centres undefined) 14%
COc1ccc(S(=O)(=O)Cc2ccc(C(=O)N3CCN(c4ccc(Cl)cc4)CC3)o2)cc1 4.84%
C=CCN(Cc1ccc(Cl)s1)C(=O)c1cc(S(=O)(=O)N2CCOCC2)ccc1F 1.3%
COc1ccc(NC(=O)/C(=C\c2cc(OC)c(OC)cc2[N+](=O)[O-])NC(=O)c2ccccc2)cc1 9.89%
COc1cc(/C=C(/NC(=O)c2ccccc2)C(=O)Nc2ccccc2)c([N+](=O)[O-])cc1OC 4.35%
C=CCn1c(CNc2ccc(C)cc2)nnc1SCC(=O)N/N=C/c1ccc(O)cc1 30.4%
C=CCn1c(CNc2ccccc2)nnc1SCC(=O)N/N=C/c1ccccc1O 3.95%
C=CCn1c(COc2ccccc2)nnc1SCC(=O)N/N=C/c1cc(Cl)ccc1O 11%
C=CCn1c(COc2ccccc2)nnc1SCC(=O)N/N=C/c1ccc(C)cc1 1.44%
COc1c(N)c2c(c([N+](=O)[O-])c1OC)C(=O)OC2 -0.66%
C/C(=N\OCC(=O)Nn1c(=O)[nH]c2ccccc2c1=O)c1ccccc1 10.5%
Cc1cc(C)nc(NN=C(c2ccccc2)c2ccccc2)n1 7.14%
CC1=C(C(=O)Nc2ccccc2C(=O)NCCCOC(C)C)SCCO1 -0.28%
O=C(Nc1ccc(Br)cc1)c1cccc(N2C(=O)C3C4C=CC(C4)C3C2=O)c1 (centres undefined) 7.3%
O=C(Nc1ccccc1)c1cccc(N2C(=O)C3C4C=CC(C4)C3C2=O)c1 (centres undefined) 8.69%
CN1CCOCCOCCN(C)C1=O 8.52%
O=C(Cc1cccc2ccccc12)NC(=S)Nc1cccc(C(=O)O)c1 5.5%
O=C(N/N=C/c1ccc(O)cc1O)NC12CC3CC(CC(C3)C1)C2 15%
COc1ccc(/C=N/NC(=O)C2C3CCCCC32)cc1OC (centres undefined) 10.4%
COc1ccc(C=NNC(=S)NC23CC4CC(CC(C4)C2)C3)cc1OC 7.09%
COc1ccc(/C=N/N=C2\CC3CCC2(C)C3(C)C)cc1O (centres undefined) 5.9%
O=C(N/N=C/c1ccncc1)NC12CC3CC(CC(C3)C1)C2 10.9%
COc1cc(/C=N/NC(=O)NC23CC4CC(CC(C4)C2)C3)ccc1OCC(N)=O 7.72%
COc1ccc(C=NNC(=O)NN=Cc2ccc(OC)c(OC)c2)cc1OC 3.42%
COc1ccc(/C=C2/S/C(=N/N=C3\CC4CCC3(C)C4(C)C)NC2=O)cc1 (centres undefined) 7.33%
COc1ccc(C(=O)NCC(=O)N/N=C(\C)c2ccco2)cc1OC -0.25%
CCOC(=O)CNc1nc(Cl)nc(Nc2ccc(Cl)cc2)n1 -8.39%
CCCCn1nnc(N(C(=O)c2cccs2)C(=O)c2cccs2)n1 -4.48%
CC(C)CC(=O)NC(=S)Nc1ccc(N2CCOCC2)c(Cl)c1 2.66%
S=C(c1ccc(-c2ccc(Cl)cc2Cl)o1)N1CCCCC1 10.8%
O=C(COc1ccc(Cl)cc1)NNC(=O)c1ccncc1 8.55%
Cc1ccc(NC(=O)c2sccc2C)cc1S(=O)(=O)N(C)C 11.1%
COc1ccc2c(c1)C1NC(=S)N[C@@](C)(O2)C1C(=O)Nc1ccccc1 (some centres undefined) 9.66%
COc1nn(CC(=O)N2N=C(C(F)F)CC2(O)C(F)F)cc1[N+](=O)[O-] (centres undefined) 5.35%
CC(C)CN1CCC(=O)N([C@H](CN=[N+]=[N-])Cc2ccccc2)CC1 7.37%
O=C(NN=Cc1cc([N+](=O)[O-])ccc1O)c1cccc2ccccc12 4.07%
O=C(N/N=C/c1ccccc1O)NC12CC3CC(CC(C3)C1)C2 7.17%
COc1ccc(/C=N/NC(=O)NC23CC4CC(CC(C4)C2)C3)c(OC)c1 0.89%
COc1ccccc1N1CCN(C2CCCN(C(=O)c3ccsc3)C2)CC1 (centres undefined) 9.49%
Cc1nnc(SCC(=O)NNC(=O)COc2ccc(Cl)cc2)s1 3.46%
CCN(CC)c1ccc(C(=C2C=CC(=[N+](CC)CC)C=C2)c2ccc(S(=O)(=O)O)cc2S(=O)(=O)[O-])cc1 25.4%
CCN(CC)c1ccc(C(=O)NNC(=O)CCNC(=O)c2ccccc2)cc1 7.48%
CCN(CC)c1ccc(C(=O)NN)cc1 10%
CCN(CC)c1ccc(C(=S)NCc2ccccc2)cc1 9.69%
CC(C)(/C=N/NC(=O)CSCc1ccccc1Cl)CCC#N 4.57%
Cc1nc(NC(=O)C2CC2)sc1C(=O)Nc1ccccc1 12.6%
CCc1ccc(NS(=O)(=O)c2ccc3[nH]c(=O)[nH]c3c2)cc1 -4.35%
Cn1c(SCC(=O)NC2CCS(=O)(=O)C2)nnc1-c1ccco1 (centres undefined) -3.56%
O=C(CCNC(=O)c1ccccc1)NC1CCCc2ccccc21 (centres undefined) 6.57%
Cc1ccc(S(=O)(=O)NCCc2ccncc2)cc1[N+](=O)[O-] 2.26%
CCN(CC)S(=O)(=O)c1cccc(-c2n[nH]c(=S)n2/N=C/c2ccc(Br)cc2)c1 12.8%
CCN(CC)S(=O)(=O)c1cccc(-c2n[nH]c(=S)n2/N=C/c2ccc(OC)cc2)c1 8.14%
CC(=O)Nc1ccc(Oc2ccc(-c3noc(C)n3)cc2)cc1 10.9%
CC(NC(=O)Cc1cccc(C(F)(F)F)c1)c1ccc(F)cc1 (centres undefined) 0.98%
CCOC(=O)c1c(C)nsc1NCc1ccccc1 10.9%
CCOC(=O)c1sc(NC(C)=O)nc1C 6.36%
CCOC(=O)c1c(C)nsc1NC(=O)C1CCCCC1 -1.81%
CCOC(=O)c1sc(NC(=O)CC)nc1C 7.69%
O=C(NCCO)c1ccc(-c2nnc(N3CCOCC3)c3ccccc23)cc1 1.36%
O=C1CCc2cc(S(=O)(=O)Nc3ccc(F)cc3)cc3c2N1CC3 6.87%
N=C(N)c1ccccc1 2.01% and 4.94%
N=C(N)c1ccc(O)cc1 3.97%
O=[N+]([O-])c1ccc(C=CC=Cc2ccccc2)cc1 5.54%
O=[N+]([O-])/C=C\c1ccc(N2CCOCC2)cc1 24%
Cc1cccc(Cn2cc(/C=C/[N+](=O)[O-])c3ccccc32)c1 3.28%
O=[N+]([O-])/C=C/c1cn(Cc2ccccc2)c2ccccc12 4.89%
CS(=O)(=O)N(CC(=O)NCCSCc1ccco1)c1ccc(Cl)cc1 5.58%
Cc1ccc(N(CC2CO2)S(=O)(=O)c2ccc([N+](=O)[O-])cc2)cc1 (centres undefined) 4.81%
COC(=O)c1ccc(NC(=O)C2CCN(C(=O)Nc3ccccc3)CC2)cc1 5.55%
O=[N+]([O-])c1ccc(N2CCCC2)c([N+](=O)[O-])c1 6.43%
O=[N+]([O-])c1cc(C(F)(F)F)ccc1N1CCN(CCO)CC1 4.15%
Cc1nn(CC(=O)Nc2ccc3c(c2)OCCO3)c(C)c1[N+](=O)[O-] 0.26%
O=C(O)/C=C/c1cnn(-c2ccccc2)c1 2.55%
CCOC(=O)/C=C/c1cnn(-c2ccccc2)c1 6.95%
CCN=C1S/C(=C\c2cc(Cl)c(OC)c(OC)c2)C(=O)N1CC 4.7%
O=C(NNS(=O)(=O)c1ccc(F)cc1)c1ccc(O)cc1 6.98%
COc1ccc(Cn2nnnc2CN2CCOCC2)cc1 7.47%
CCOC(=O)Cn1nnnc1CN1CCN(c2ccc(OC)cc2)CC1 14.7%
C=CCN(c1ccccc1)S(=O)(=O)c1cccc(C(=O)Nc2ncccc2O)c1 -0.92%
Cc1ccc(N(C(=O)Cn2nnc(-c3ccccc3F)n2)C(C(=O)NC2CCCC2)c2ccncc2)cc1 (centres undefined) 6.05%
COc1ccc(OC)c(-c2csc(NC(=O)COC(=O)c3ccc(NC(=O)CC#N)cc3)n2)c1 5.16%
Cc1cc(C(=O)NC(C)C2CCCO2)cs1 (centres undefined) -7.59%
CCCn1c(=O)c2ccccc2n2c(SCC(N)=O)nnc12 18.7%
CCCn1c(=O)c2ccccc2n2c(SCCOc3ccccc3)nnc12 4.68%
Cc1ccc(NC(=O)CN(C)S(=O)(=O)c2ccc3c(c2)n(C)c(=O)c(=O)n3C)cc1 7.39%
CCOC(=O)C(=NC(C)CC)NNc1ccc(Br)cc1 (centres undefined) 9.58%
